Test results from PubChem BioAssay (NCATS).
Potency and affinity values are given separately. Values without a mark were called inactive. How the calls were made is not given here.

details: Ebola virus entry assay, green fluorescence channel
Further: 0% is about no effect.

Row | SMILES | efficacy [%]
1 | O=C1NCCN1CCN1CCC(c2cn(-c3ccc(F)cc3)c3ccc(Cl)cc23)CC1 | -279
2 | OC(CCCN1CCCCC1)(c1ccccc1)c1ccccc1 | 50.3
3 | CCN(CC)CCOC(=O)C(c1ccccc1)C1CCCCC1 (stereo not given) | -237
4 | CCOC(=O)C1=C(C)NC(C)=C(C(=O)OCC)C1c1ccccc1/C=C/C(=O)OC(C)(C)C | 50
5 | COc1cccc(N(C)C(=S)Oc2ccc3c(c2)CCCC3)n1 | 84.1
6 | CCCOC(C(=O)OC1CCN(C)CC1)(c1ccccc1)c1ccccc1 | 30.9
7 | COc1ccc(CCN(C)CCCC(C#N)(c2cc(OC)c(OC)c(OC)c2)C(C)C)cc1OC (stereo not given) | 75
8 | NCc1ccccc1Sc1ccccc1CO | 118
9 | Cc1nc2n(c(=O)c1CCN1CCC(C(=O)c3ccc(F)cc3)CC1)CCS2 | 91.8
10 | COc1ccccc1N1CCN(CC(O)COc2cccc3ccccc23)CC1 (stereo not given) | -101
11 | CC[n+]1c(-c2ccccc2)c2cc(N)ccc2c2ccc(N)cc21 | 67.8
12 | Nc1c2c(nc3c1CCC3)CCCC2 | 42.2
13 | CC(=O)SC[C@@H](Cc1ccccc1)C(=O)NCC(=O)OCc1ccccc1 | 58
14 | C=C1c2cccc(O)c2C(O)=C2C(=O)[C@]3(O)C(O)=C(C(N)=O)C(=O)[C@@H](N(C)C)[C@@H]3[C@@H](O)[C@H]12 | 38.3
15 | CSc1ccc(/C=C2/C(C)=C(CC(=O)O)c3cc(F)ccc32)cc1 | 33.8
